# A selection: hits, their analogues and other compounds. The true share with any hit is near 8.9%.
# KB-3-1 cytotox – KB-3-1 parental cell cytotoxicity; KB-3-1 viability, CellTiter-Glo ATP luminescence, 72 h; actives 1.4% (n = 400,000); Potency, µM (titrated, usually from 46.1 µM), usual class: cytotoxic; further: potency means the concentration at half of the fitted maximal effect; on the % scale 0 is the no-effect control and ±100 the full control effect; nearly all actives have a fitted effect of over 60% in size
#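 KB-3-1 cells, DMEM (no phenol red) + 10% FBS; compound by pin transfer, 72 h, 37 °C. Readout: CellTiter-Glo luminescence after 10 min. Data normalized, curve-fitted.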
# SW480 rerep – induces DNA re-replication in SW480 colon adenocarcinoma cells; SW480 DNA re-replication, Hoechst DNA content imaging, 48 h; Potency, µM (series often up to 46.1 µM), for inactives: at the top dose re-replication activation, most hits filed as activators; actives 1.8% (n = 340,000); further: potency means the concentration at half of the fitted maximal effect; % of control where 0% means no effect; nearly all actives have a fitted effect of over 55% in size
#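 250 cells/well; 23 nL cpd via pin tool; 48 hr, 37 C, 5% CO2; Hoechst 40 min; imager read of total nuclear intensity, ex 405/em 500-530 nm.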
# D3 antag – blocks the human D3 dopamine receptor; D3R cells, DiscoveRx beta-arrestin luminescence, antagonist mode; active compounds read low; max response, negative = inhibition, %; actives 2.5% (n = 360,000); in the data active means max response below about -50%; inconclusive means no clear call, values can overlap the other calls; further: on the % scale 0 is the no-effect control and ±100 the full control effect
# Target sequence (P35462 whole entry, looked up): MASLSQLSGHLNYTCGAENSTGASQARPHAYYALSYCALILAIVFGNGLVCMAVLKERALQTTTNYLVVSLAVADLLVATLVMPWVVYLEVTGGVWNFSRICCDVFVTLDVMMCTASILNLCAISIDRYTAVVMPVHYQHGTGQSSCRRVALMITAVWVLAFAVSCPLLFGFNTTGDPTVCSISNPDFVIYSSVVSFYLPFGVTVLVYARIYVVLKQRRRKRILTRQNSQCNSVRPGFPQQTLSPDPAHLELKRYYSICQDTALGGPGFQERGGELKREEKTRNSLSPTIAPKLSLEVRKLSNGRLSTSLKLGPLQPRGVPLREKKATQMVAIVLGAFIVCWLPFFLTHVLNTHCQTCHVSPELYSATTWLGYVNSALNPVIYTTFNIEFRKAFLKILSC
#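 Cells expressing the human receptor were seeded at 1500 cells/well, incubated overnight at 37 degrees C in 5% CO2, then exposed to library compounds with dopamine controls for 90 minutes at 37 degrees C before luminescent detection.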
# MCF10A rerep – induces DNA re-replication in MCF 10a normal breast cells; MCF 10A DNA re-replication, Hoechst nuclear intensity, 48 h; Potency, µM (highest dose often 46.1 µM), without a hit: top-dose activity, positive = re-replication, hits mostly activators; actives 2.9% (n = 350,000); further: potency means the concentration at half of the fitted maximal effect; % of control where 0% means no effect; nearly all actives have a fitted effect of over 50% in size
# D3 ag – agonists of human D3 dopamine receptor; P35462; D3R DiscoveRx beta-arrestin cells, luminescence, 90 min; max activation, %; actives 0.58% (n = 410,000); AID 652048; in the data active means max activation above about 30%; further: 0% is about no effect
#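 Agonist mode: compounds and dopamine controls were applied to plated cells for 90 min at 37 degrees C after an overnight attachment at 1500 cells/well. Luminescent read-out followed 30 - 60 minutes at room temperature with DiscoveRx detection reagent.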
# KB-V1 MDR tox – kills drug-selected multidrug resistant KB-V1 cells; KB-V1 MDR cells viability, CellTiter-Glo, 72 h; Potency, µM (top dose mostly 46.1 µM), hits mostly cytotoxic; actives 3.4% (n = 400,000); further: potency means the concentration at half of the fitted maximal effect; on the % scale 0 is the no-effect control and ±100 the full control effect; nearly all actives have a fitted effect of over 60% in size
#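 Potencies derive from concentration-effect curves fitted to normalized luminescence (CellTiter-Glo) of KB-V1 cells treated for 72 h at 37 degrees C in phenol-red-free DMEM containing 10% FBS.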
# Active calls of the source: *; i = inactive; ? = inconclusive; · = not tested or not shown. Unless noted, the call rests on the fitted dose curve; in most records, active means well fitted curve in the direction sought with a large enough effect; inconclusive means small, poorly fitted or top-dose-only effect, or another doubt; inactive means no such curve, though single readings can be large; an effect the other way counts as inactive or inconclusive.
SMILES,KB-3-1 cytotox,SW480 rerep,D3 antag,MCF10A rerep,D3 ag,KB-V1 MDR tox
O=C1C(Cc2ccccc2)Nc2ncnc(N3CCCCC3)c2N1Cc1ccc(Cl)cc1 (stereo unspecified),i,24%,-65*,?,-45,i
COc1ccccc1Cc1c(-c2ccc(C#N)cc2)nc2ccc(C)cn12,?,·,8,·,-1,?
O=C(NCCCN1CCc2ccccc2C1)Nc1ccc(Br)cc1,i,3%,-55*,11%,-8,i
COc1ccc(C(=O)/C=C/c2cn(CC(O)CN3CCCCCC3)c3ccccc23)cc1OC (stereo unspecified),?,·,·,·,-26,i
CC(=O)Nc1ccc(/C=C2\C=Cc3ccccc32)cc1,i,·,·,·,·,i
O=C(/C=C/c1ccccc1)N1CCN(c2cccc(Cl)n2)CC1,i,-2%,2,-1%,3,18µM*
Cc1ccc(C(=O)Nc2ccc(S(=O)(=O)NC3=NCCCCC3)cc2)cc1S(=O)(=O)N1CCOCC1,i,-8%,15,12%,1,i
O=C1ON=C(c2ccc(Cl)cc2)/C1=C/c1ccc(O)cc1,i,4%,2,?,2,21µM*
OCC1(Cc2ccccc2)CCN(Cc2cccc(F)c2F)CC1,i,?,-130*,-1%,-21,i
CC1Cc2ccccc2N1C(=O)Cn1cc(C(F)(F)F)ccc1=O (stereo unspecified),i,·,-117*,·,-14,i
O=C(NC(c1ccccc1)c1ccsc1)C1CCN(Cc2ccccc2)CC1 (stereo unspecified),i,·,?,·,-18,i
O=C(Nc1ccc(N2CCN(C(=O)c3ccco3)CC2)c(Cl)c1)c1cccs1,?,3%,0,?,2,23µM*
COc1cccc(N/C(C)=C/C(=O)c2ccc(Br)cc2)c1,i,0%,-22,21µM*,-15,i
CC1CCN(CC(=O)N2c3ccccc3CC2C)CC1 (stereo unspecified),i,-2%,-25,-1%,-7,i
COc1cc(NC(=O)CCNS(=O)(=O)c2ccc3c(c2)CCN3C(=O)C2CC2)cc(OC)c1,i,·,·,·,-6,i
COc1ccccc1NS(=O)(=O)c1cccc(-n2c(O)c(C=Nc3ccccc3C(=O)O)c3ccccc3c2=O)c1,i,4%,98,18%,62*,i
CCOc1ccc(N(C)c2ccc(/C=C3/SC(=S)NC3=O)cc2)cc1,i,?,0,4.1µM*,-7,i
COc1ccc(CNC(=O)c2cn(Cc3ccccc3OC)c(=O)s2)cc1,i,·,2,·,-9,7.3µM*
Nc1nc2c(c(=O)[nH]1)N(C=O)C(CNc1ccc(C(=O)N[C@@H](CCC(=O)O)C(=O)O)cc1)CN2 (stereo partly specified),·,·,·,·,13,·
CN(C)c1ccc(C(CNC(=O)c2c(F)cccc2Cl)N2CCOCC2)cc1 (stereo unspecified),i,·,·,·,7,i
CC(=O)c1ccc(NS(=O)(=O)c2ccccc2)cc1,i,0%,12,3%,-3,i
CC(CCc1ccccc1)NCc1cccc2ccccc12 (stereo unspecified),i,1%,-54*,10%,3,i
COc1cccc(NC(=O)Cn2cc(S(=O)(=O)N3CCCC3)c(S(=O)(=O)N3CCCC3)c2)c1,i,·,·,·,0,i
CC(=O)c1cc2c(cc1N/C(=N/S(=O)(=O)c1ccc(C)cc1)c1ccc(F)cc1)OCO2,i,·,·,·,-10,i
CC(=O)Nc1ccc(CNc2nc3cc(-c4ccsc4)sc3c(=O)n2C)cc1,?,·,40,·,3,23µM*
Cc1ccccc1Cn1nnc2c1C(=O)c1ccccc1C2=O,?,?,-16,23%,2,13µM*
